Reference: PubChem BioAssay (EPA / NIEHS)
Activity calls are given as the source filed them. Rule for the calls: active = hit-call score of the fitted dose curve at least 0.9, where 1 is the maximum; inactive = score below 0.9.

Test: ATG_NFI_CIS: Attagene CIS-FACTORIAL HepG2 Assay for human Nuclear Factor I (NFI) (AID 2282989)
Conditions: HepG2 cis-regulatory reporter, NFI response element transcription; actives raise or lower the signal
Procedure: ATG_CIS is a cell-based, multiplexed-readout assay that uses HepG2, a human liver cell line, with measurements taken at 24 hours after chemical dosing in a 24-well plate.ATG_NFI_CIS is one of 52 assay component(s) measured or calculated from the ATG_CIS assay. It is designed to make measurements of mRNA induction, a form of inducible reporter, as detected with fluorescence intensity signals by Reverse transcription polymerase chain reaction (RT-PCR) and Capillary electrophoresis technology.Data from the assay component ATG_NFI_CIS was analyzed into 1 assay endpoint. This assay endpoint, ATG_NFI_CIS, was analyzed with bidirectional fitting relative to DMSO as the negative control and baseline of activity. Using a type of inducible reporter, measures of mRNA for gain or loss-of-signal activity can be used to understand the reporter gene at the transcription factor-level as they relate to the gene NFIA. Furthermore, this assay endpoint can be referred to as a primary readout, because this assay has produced multiple assay endpoints where this one serves a reporter gene function. To generalize the intended target to other relatable targets, this assay endpoint is annotated to the dna binding intended target family, where the subfamily is nuclear factor I.
Human liver HepG2 cells are transiently transfected with multiple reporter transcription units (MRTUs) in 6-well plates using FuGene 6 reagent (Roche; 3 ml FuGene/1 mg DNA). The MRTU constructs are regulated by a cis-regulating element (promoter). […] A major difference between the CIS and TRANS system is that in CIS activities of endogenous TFs are measured, whereas the TRANS assay evaluates changes in activities of exogenous, chimeric NR-Gal4 proteins. […] At the end of 24 hour incubation, total RNA was isolated using TriZol reagent (Invitrogen). The isolated RNA is then reverse-transcribed using oligo(dT) primer and Mo-MLV reverse transcriptase (Invitrogen) with DNAse I (Ambion) treatment for 30 min. The one-tenth of the produced cDNA was amplified by PCR using Taq DNA polymerase (Invitrogen) and two reporter sequence-specific primers. The PCR products were fluorescently labeled by primer extension with 6-arboxyfluorescein (6-FAM) 5'-labeled reporter sequence-specific primer (2 min at 95 C, 20 s at 68 C and 10 min at 72 C) and these products were digested with 5U of HpaI (New England Biolabs) for 2h at 37 C. The fragments were purified using Qiaquick PCR columns (Qiagen), analyzed on an ABI 3130xL genetic analyzer (Applied Biosystems) with peak positions identified by using a set of X-rhodamine (ROX)-labeled MapMarker1000 molecular weight standards (BioVentures). The raw capillary electrophoresis data was processed using Attagraph software (Attagene).

SMILES | outcome | AC50
Nc1ccc2ccccc2c1 | inactive | 
O=C(O)C(F)(F)OC(F)(F)C(F)(F)OC(F)(F)C(=O)O | inactive | 
O=S1(=O)OCC2C(CO1)C1(Cl)C(Cl)=C(Cl)C2(Cl)C1(Cl)Cl (stereo not given) |  | 178 µM (active)
O=P(OCC(Br)CBr)(OCC(Br)CBr)OCC(Br)CBr (stereo not given) | inactive | 
CCN(CC)c1ccccc1 | inactive | 
Clc1ccc(Oc2ccccc2)cc1 | inactive | 
O=P1(N(CCCl)CCCl)NCCCO1 (stereo not given) | inactive | 
O=C(O)C=CC(F)(C(F)(F)F)C(F)(F)F | inactive | 
CCC(C)(C)c1ccc(O)cc1 | inactive | 
CC(=O)CCc1ccc2c(c1)OCO2 | inactive | 
O=S(=O)(c1ccc(O)cc1)c1ccc(O)cc1 | inactive | 
CC(Cl)(Cl)C(=O)O | inactive | 
Nc1ccc(Cl)cc1 | inactive | 
Nc1ccc([N+](=O)[O-])cc1Cl | inactive | 
c1ccc2c(c1)Nc1ccccc1S2 | inactive | 
c1nc[nH]n1 | inactive | 
ClC(Cl)=C(c1ccc(Cl)cc1)c1ccccc1Cl |  | 181 µM (active)
O=NN1CCCC1 | inactive | 
CCOC(=O)c1ccccc1N | inactive | 
CC(Cc1ccc(OCC(=O)O)cc1)NCC(O)c1csc(C(F)(F)F)n1 (stereo not given) | inactive | 

SMILES | outcome | AC50
OCC1CO1 (stereo not given) | inactive | 
C=CC(=O)OCC(CC)(COC(=O)C=C)COC(=O)C=C | inactive | 
CSC(C)(C)C=NO | inactive | 
O=C(CBr)OCc1ccccc1 | inactive | 
CCCCN(CC)C(=O)SCCC | inactive | 
CC(C)Nc1ccc(Nc2ccccc2)cc1 | inactive | 
CCCCCCCc1ccc(O)cc1 | inactive | 
CN(C)C(=O)Cl | inactive | 
O=P(Oc1ccccc1)(Oc1ccccc1)Oc1ccccc1 | inactive | 
CC(C)(C)OOC(C)(C)C | inactive | 
OCC(F)(F)OC(F)(F)C(F)(F)OC(F)(F)C(F)(F)OC(F)(F)F | inactive | 
CCCCOCCOP(=O)(OCCOCCCC)OCCOCCCC | inactive | 
CC1(C)CN=C(NN=C(/C=C/c2ccc(C(F)(F)F)cc2)/C=C/c2ccc(C(F)(F)F)cc2)NC1 |  | 15.4 µM (active)
COC(N)=O | inactive | 
CCOP(=S)(OCC)SCn1nnc2ccccc2c1=O | inactive | 
Oc1ccc(I)cc1 | inactive | 
CC(C)(C)c1ccccc1OP(=O)(Oc1ccccc1)Oc1ccccc1 | inactive | 
O=C(O)C(F)(OC(F)(F)C(F)(F)C(F)(F)F)C(F)(F)F (stereo not given) | inactive | 
CCOc1ccc(C(C)(C)COCc2cccc(Oc3ccccc3)c2)cc1 | inactive | 
CCOP(=O)(O)C(N)=O | inactive | 
